SW480 rerep – induces DNA re-replication in SW480 colon adenocarcinoma cells; Potency, µM (titrated, usually from 46.1 µM), for inactives: top-dose re-replication activation, hits mostly activators; SW480 DNA re-replication, Hoechst DNA content imaging, 48 h; hit rate 1.8% among 340,000; AID 624297; also: % of control where 0% means no effect; nearly all actives have a fitted effect of over 55% in size
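Image-based read-out: total Hoechst fluorescence of nuclei (405 nm excitation, 500-530 nm emission), with hits raising the fraction of high-intensity nuclei. SW480 colon cells incubated 48 hr with compounds at 37 C.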
MCF10A rerep – DNA re-replication induction in MCF 10a cells; MCF 10A DNA re-replication, Hoechst nuclear intensity, 48 h; Potency, µM (doses to about 46.1 µM), inactives show top-dose activity, positive = re-replication, most hits filed as activators; hit rate 2.9% among 350,000; AID 624296; also: % of control where 0% means no effect; nearly all actives have a fitted effect of over 50% in size
KB-V1 cytotox – KB-V1 MDR subline cytotoxicity; KB-V1 MDR cells viability, CellTiter-Glo, 72 h; Potency, µM (top dose mostly 46.1 µM), most hits filed as cytotoxic; hit rate 3.4% among 400,000; also: % is scaled to controls: 0 for no effect and ±100 for the full control effect; nearly all actives have a fitted effect of over 60% in size
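Compound-treated KB-V1 multidrug-resistant cells, 72 h, 37 degrees C; viability by CellTiter-Glo. Fitted qHTS curves give the values.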
KB-3-1 cytotox – KB-3-1 parental cell cytotoxicity. KB-3-1 viability, CellTiter-Glo ATP luminescence, 72 h. Potency, µM (doses to about 46.1 µM), hits mostly cytotoxic. hit rate 1.4% among 400,000; also: % is scaled to controls: 0 for no effect and ±100 for the full control effect; nearly all actives have a fitted effect of over 60% in size
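KB-3-1 parental drug-naive adenocarcinoma cells in DMEM/10% FBS, incubated 72 h at 37 C with pin-transferred compounds across a concentration series. Viability by CellTiter-Glo luminescence; concentration-response curves fitted after normalization.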
PINK1 expr mod – modulators of PINK1 expression; hit rate 0.2% among 410,000; PINK1 immunofluorescence, high-content cytometry, 24 h; Potency, µM (titrated, usually from 76.6 µM), without a hit: top-dose activation (PINK1 increase), usual class: activators; active = well fitted activation curve with a large enough effect; inconclusive = small, poorly fitted or top-dose-only effect; cell line not stated here; also: % of control where 0% means no effect; nearly all actives have a fitted effect of over 65% in size
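Decision-based qHTS: stable cells, 24 h exposure to five compound concentrations, CCCP as control. Fixed cells stained for PINK1 plus nuclear, mitochondrial and cell markers, cytometer read.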
* hit, by the source's call; i = inactive; ? = inconclusive; nt = no result shown; [ ] = another dose, or the depositor's remark. Rows were chosen to be rich in hits. Some 6.7% of all compounds tested hit in one or more screens of this group. Unless noted, calls follow the shape of the dose curve; as a rule, active = well fitted curve in the direction sought with a large enough effect; inconclusive = small, poorly fitted or top-dose-only effect, or another doubt; inactive = no such curve, though single readings can be large; an effect the other way counts as inactive or inconclusive. Potency is read from the fitted curve at half-maximal effect.

SMILES	SW480 rerep	MCF10A rerep	KB-V1 cytotox	KB-3-1 cytotox	PINK1 expr mod
Cc1ccc(/C=N\Nc2cn[nH]c(=O)c2Cl)cc1	-2%	-2%	?	7.1µM*	-5%[38.3 µM]
CCc1cc[n+](C2=C([O-])c3ccccc3C(=O)/C2=N\S(=O)(=O)c2cccs2)cc1	4.6µM*	?	i	i	-4%
CCNc1c(NC(=O)c2cc(OCC)c(OCC)c(OCC)c2)c(=O)oc2ccccc12	nt	nt	i	i	-1%
O=C(NCc1ccccc1)C1C(c2ccc3c(c2)OCO3)=Nc2ccccc2N1C(=O)c1ccco1 (configuration not stated)	nt	nt	?	7.3µM*	nt
O=C(NNC(=O)C1CCCCC1)c1cnccn1	-5%	-4%	?	i	2%[38.3 µM]
COc1ccc(C(=O)c2ccc(C)cc2)c(OC)c1OC	?	16µM*	?	?	3%
OC(c1cccc(Cl)c1)c1ncc(-c2ccc(C(F)(F)F)cc2)[nH]1 (configuration not stated)	nt	nt	i	i	15%
CCOc1ncccc1C(=O)Nc1ccc(C)c(S(=O)(=O)N2CCCCCC2)c1	-15%	9.2µM*	?	?	2%
COc1cccc(C(C(=O)NC2CCCC2)N2CCN(c3cc(C)nc4ccccc34)CC2)c1OC (configuration not stated)	nt	nt	?	i	nt
COc1ccc(Cn2ccc3nc(C)c(C(=O)Nc4ccc(OC(F)(F)F)cc4)cc3c2=O)cc1	nt	nt	i	i	6%
COc1ccc(CC(=O)Nc2ccc(S(=O)(=O)NC(C)C)cc2)cc1	-8%	0%	16µM*	i	7%[38.3 µM]
CCOC(=O)c1cnc2c(OC)cccc2c1N1CCN(c2ccccc2OC)CC1	-2%	?	?	?	2%
Cc1ccccc1C(=O)NC1CCN(Cc2nnnn2Cc2ccc(F)cc2)CC1	-6%	2%	21µM*	i	6%[38.3 µM]
O=C(C1=C[C@@H](C2CC2)C[C@@H](OCc2ccc(CO)cc2)O1)N1CCOCC1	-11%	8%	i	i	0%
CCCCSc1ccc2nc(-c3ccc(C#N)cc3)cn2c1	-8%	?	i	i	0%
CC(C)NC(=O)Nc1ccc2c(c1)C(=O)N([C@H](C)CO)C[C@H](C)[C@@H](CN(C)Cc1ccc(C(F)(F)F)cc1)OCCCC[C@H](C)O2	nt	nt	i	?	25%
CCN(CC)c1nc(N)c(C#N)c(CC#N)c1C#N	-26%	?	?	i	1%
CCc1nc(SCC(=O)N2CCCc3ccccc32)c2oc3ccccc3c2n1	-5%	16µM*	10µM*	?	nt
Cc1nc(Nc2nc3c(c(=O)[nH]2)CCC3)nc2ccccc12	-85%	?	?	5.8µM*	1%
CCOC(=O)c1[nH]c(C)c(/C(O)=C2\C(=O)C(=O)N(CCCN3CCOCC3)C2c2cccs2)c1C (configuration not stated)	13µM*	9.2µM*	?	?	7%
COC(=O)CNC(c1ccccc1)c1cc(Br)ccc1NS(=O)(=O)c1ccc(C)cc1 (configuration not stated)	4%	9%	5.8µM*	i	1%
COc1ccccc1-n1nnnc1SCC(=O)Nc1oc(C)c2c(C)n[nH]c(=O)c12	21µM*	6%	i	i	-3%
COC(=O)[C@@]12C[C@@H](CC(=O)NCc3ccccc3)C(=O)N(Cc3ccco3)C1=CCC(C)(C)C2	nt	nt	?	i	nt
Cc1cccc(N2C(S)=C(C#N)C(=O)NC2c2ccco2)c1 (configuration not stated)	-1%	?	?	i	1%
CCCS(=O)(=O)NC(=O)C1(C)CCCN(C(=O)c2ccc3ccccc3c2)C1 (configuration not stated)	nt	nt	i	i	0%
SMILES	SW480 rerep	MCF10A rerep	KB-V1 cytotox	KB-3-1 cytotox	PINK1 expr mod
CN(C)/C=N/c1ncc(C(=O)c2ccc(-c3ccccc3)cc2)s1	12%	9.2µM*	12µM*	i	-1%
COc1ccc(-c2cc(C(=O)N3CCN(c4ccccc4OC)CC3)no2)cc1	18%	?	i	i	0%
Cc1ccc(NC(=O)CNC(=O)c2ccco2)c(Cl)c1	-8%	4%	i	i	1%
CC1(C(=O)NCC2CC2)Cc2c(-c3ccccc3)ccnc2O1 (configuration not stated)	nt	nt	i	i	2%
CN(C)c1ccc(/C=C/c2nc3ccccc3c(=O)n2-c2ccc(C(=O)O)cc2)cc1	21µM*	18µM*	i	i	0%
CCOC(=O)CC1(C)N(S(=O)(=O)c2ccc(C)cc2)c2ccccc2N1S(=O)(=O)c1ccc(C)cc1	nt	nt	?	i	nt
COc1ccccc1CNC(=O)CN1C(=O)COc2ccc(S(=O)(=O)N3CCCCC3)cc21	2%	-2%	i	i	0%
CC(Oc1ccc(C#N)cc1)C(=O)N1CC=C(c2ccccc2)CC1 (configuration not stated)	?	16µM*	13µM*	16µM*	6%
CC(SC#N)C(=O)C12CC3CC(CC(C3)C1)C2 (configuration not stated)	?	18µM*	i	21µM*	-1%
CCOc1ccc(C(C)=O)cc1CSC(=N)N	-4%	-16%	i	i	0%
O=C(Nc1ccc(F)cc1F)c1ccc2c(c1)[nH]c(=O)n2Cc1ccc(F)cc1	-42%	5.8µM*	i	i	13%
O=C(NNC(=O)C1CCN(S(=O)(=O)c2c(Cl)cccc2Cl)CC1)c1ccccc1O	?	?	18µM*	?	-1%
CN(CCCNC(=O)c1cc2c(Cl)nc3ccccc3c2s1)Cc1ccccc1	21µM*	?	i	i	-3%
O=C1N(CCCN2C(=O)C3(OCCO3)c3ccccc32)c2ccccc2C12OCCO2	-10%	5%	12µM*	i	9%[38.3 µM]
COc1ccccc1OCCn1cc(/C=C(\C#N)C(=O)NCc2cccs2)c2ccccc21	-14%	-6%	18µM*	i	2%
COCc1ccc(CN2CCOc3ccc(C4=CCCCC4)cc3C2)o1	nt	nt	nt	nt	0%
CC1=CC(C)(C)N(C(=O)CSc2nnc(C)s2)c2ccc(C)cc21	-1%	1%	?	i	nt
O=C(O)c1cc(N/N=C/c2ccc(-c3ccc(F)cc3)o2)ccc1Cl	18µM*	18µM*	i	i	-1%
CC(=O)c1ccc(NC(=O)Cn2cc(S(=O)(=O)Cc3cccc(Cl)c3)c3ccccc32)cc1	nt	nt	i	i	8%
Clc1cccc[n+]1CCc1ccccc1	nt	nt	i	i	nt
COc1ccccc1Nc1nc(-c2ccccc2F)nc2ccccc12	nt	nt	8.2µM*	?	8%
COC(=O)C[C@H]1CC[C@H](NC(=O)Nc2ccccc2OC)[C@@H](CO)O1	nt	nt	i	i	nt
Cc1cc(C)cc(NS(=O)(=O)c2ccc(NC(=S)NC(=O)c3cccs3)cc2)c1	?	?	2.9µM*	23µM*	?

High-throughput results: PubChem, National Center for Advancing Translational Sciences (NCATS)
